Bioassay records: PubChem, National Center for Advancing Translational Sciences (NCATS)
RECQ1 inh: qHTS Assay for Inhibitors of RecQ-Like Dna Helicase 1 (RECQ1) | AID 2549, 2010 | RECQ1 DNA unwinding, red fluorescence kinetic read | Potency, µM (top dose mostly 57.3 µM), without a hit: top-dose activity, negative = inhibition, most hits filed as inhibitors | ATP-dependent DNA helicase Q1 (Homo sapiens), P46063 | 240,000 tested, 0.54% active;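 note: plate controls were vehicle for no effect and no enzyme for full effect; nearly all actives have a fitted effect of over 30% in size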
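50 nM RECQ1T1 preincubated 15 min with compound in Tris pH 8.0 buffer with MgCl2, DTT, Tween-20 and 2.5 ug/ml poly(dI-dC); started with 200 nM TAMRA/BHQ-2 forked duplex and 2 mM ATP. Unwinding read as fluorescence (525/598 nm), two reads 2 h apart.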
BLM helicase inh: qHTS Assay for Inhibitors of Bloom's syndrome helicase (BLM). Potency, µM (titrated, usually from 56.1 µM), inactives show at the top dose activity change, negative = inhibition, actives largely listed as inhibitors. recombinant BLM DNA unwinding, fluorescence dequenching. AID 2528, 2010. RecQ-like DNA helicase BLM (Homo sapiens), P54132. 350,000 tested, 0.2% active;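 note: plate controls were vehicle for no effect and no enzyme for full effect; nearly all actives have a fitted effect of over 35% in size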
Lamin A splicing: qHTS Assay for Modulators of Lamin A Splicing | AID 1487, 2009 | Potency, µM (top dose mostly 46.1 µM), without a hit: at the highest dose ratio change, negative = inhibition, most hits filed as inhibitors | 200,000 tested, 0.01% active | HeLa LMNA splicing GFP/RFP minigene ratio, 48 h; active = well fitted inhibition curve with a large enough effect in the signal ratio, with a control signal flat, not every such curve was filed as active; inconclusive = small, poorly fitted or top-dose-only effect, or effect the other way, or a change in a side signal; the % refers to the signal ratio
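Read-out is the ratio of GFP to DsRed2 object intensity, acquired by 488 nm laser-scanning cytometry on HeLa lamin A-EGFP minigene reporter cells. Compound incubation 48 hrs at 37 °C in Opti-MEM with 2% FBS; DMSO 0.5% final.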
GCN5L2 inh: qHTS Assay for Inhibitors of GCN5L2; Histone acetyltransferase KAT2A (Homo sapiens), Q92830; GCN5L2 HAT assay, ThioGlo1 CoA-SH fluorescence; Potency, µM (titrated, usually from 58.9 µM), inactives show at the highest dose activity change, negative = inhibition, most hits filed as inhibitors; 390,000 tested, 0.21% active; AID 504327, 2011
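GCN5L2 (20nM final) in 50mM HEPES, 0.1mM EDTA pH 7.5, 0.01% Tween-20 was preincubated 15 min at room temperature with compound, then given ThioGlo1 (50uM), H3(1-25) peptide (75uM) and acetyl-CoA (70uM); CoA-thiol fluorescence (Ex340/Em540) was read at 0 and 20 min.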
TDP1 inh: qHTS Assay for Inhibitors of Tyrosyl-DNA Phosphodiesterase (TDP1) | Tyrosyl-DNA phosphodiesterase 1 (Homo sapiens), Q9NUW8 | 350,000 tested, 0.28% active | recombinant TDP1, AlphaScreen DNA substrate cleavage | Potency, µM (series often up to 130 µM), inactives show at the highest dose activity change, negative = inhibition, usual class: inhibitors; note: nearly all actives have a fitted effect of over 40% in size
Target sequence (Q9NUW8 whole entry, looked up): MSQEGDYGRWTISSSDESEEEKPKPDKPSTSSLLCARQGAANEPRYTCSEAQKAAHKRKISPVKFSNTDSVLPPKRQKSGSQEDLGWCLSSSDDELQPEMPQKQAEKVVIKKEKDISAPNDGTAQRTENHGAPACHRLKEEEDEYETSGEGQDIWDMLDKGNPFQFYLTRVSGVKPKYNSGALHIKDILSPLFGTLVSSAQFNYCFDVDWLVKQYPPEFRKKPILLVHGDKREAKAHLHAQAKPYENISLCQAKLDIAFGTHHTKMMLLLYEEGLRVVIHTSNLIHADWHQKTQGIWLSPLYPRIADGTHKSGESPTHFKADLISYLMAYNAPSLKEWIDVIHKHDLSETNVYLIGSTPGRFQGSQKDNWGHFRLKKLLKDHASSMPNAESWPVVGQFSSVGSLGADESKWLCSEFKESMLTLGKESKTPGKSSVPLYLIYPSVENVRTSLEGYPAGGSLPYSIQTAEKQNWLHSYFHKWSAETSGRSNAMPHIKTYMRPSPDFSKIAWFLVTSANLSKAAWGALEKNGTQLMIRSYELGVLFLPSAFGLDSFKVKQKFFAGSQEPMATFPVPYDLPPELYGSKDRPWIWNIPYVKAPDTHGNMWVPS
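Tdp1 1 nM final; 15 min RT w/ cpd; substrate 15 nM, 5 min; beads 10 ug/ml, 10 min; AlphaScreen read. Neg ctrl: no enzyme.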
APEX1 inh: qHTS Assay for Inhibitors of the Human Apurinic/apyrimidinic Endonuclease 1 (APE1). recombinant APE1, TAMRA/BHQ-2 abasic DNA cleavage fluorescence. 350,000 tested, 0.35% active. DNA repair nuclease/redox regulator APEX1 (Homo sapiens), P27695. AID 2517, 2012. Potency, µM (top dose mostly 65.8 µM), without a hit: at the highest dose activity change, negative = inhibition, hits mostly inhibitors;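 note: plate controls were vehicle for no effect and reference inhibitor for full effect; nearly all actives have a fitted effect of over 55% in size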
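Enzyme (0.75 nM final) and test compound are incubated 15 min at room temperature before adding 50 nM quenched THF abasic-site duplex. Cleavage dequenches TAMRA, followed at 525/598 nm over three reads one minute apart.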
* = called active by the depositor; i = inactive; ? = inconclusive; . = not tested or not shown; [ ] = another dose, or the depositor's remark. Shown are actives, neighbours in structure and some others; about 0.9% of the full set was active somewhere. Unless noted, calls come from the whole dose curve; as a rule, active = well fitted curve in the direction sought with a large enough effect; inconclusive = small, poorly fitted or top-dose-only effect, or another doubt; inactive = no such curve, though single readings can be large; an effect the other way counts as inactive or inconclusive. Unless noted, % is set by controls: 0 for no effect and ±100 for the full control effect; potency is the fitted concentration of half-maximal effect.

SMILES | RECQ1 inh | BLM helicase inh | Lamin A splicing | GCN5L2 inh | TDP1 inh | APEX1 inh
OC[C@@H]1O[C@H](O)[C@H](O)[C@@H](O)[C@@H]1O | 5% | 0% | . | 0% | 13% | 23%
CN1CCN(C(c2ccccn2)c2cc(Cl)c3cccnc3c2O)CC1 (configuration not stated) | -3% | -6% | ? | -16% | 8% | 0%
CC1(COc2ccc(C[C@H]3SC(=O)NC3=O)cc2)CCCCC1 | 6% | -19% | . | 35µM* | ? | 8%
CC(=O)N1CCCc2cc(S(=O)(=O)CCC(=O)N3CCN(c4cccc(C)c4)C(C)C3)ccc21 (configuration not stated) | -3% | -6% | 4% | -7% | -5% | ?
Cc1ccc[n+](-c2[nH]c(=O)sc2/C=N/N=C(\[O-])c2cccnc2)c1 | . | -5% | . | -8% | 50µM* | -3%
COC1OC(COC(=O)c2ccccc2)C(OC(=O)c2ccccc2)C1OC(=O)c1ccccc1 (configuration not stated) | . | -7% | . | ? | . | -2%
CCOc1ccc(NC(=O)c2ccc(NC(=O)c3ccc(NC(N)=O)cc3)cc2)cc1 | . | . | . | -9% | 56µM* | 13µM*
Cc1c(N2C(=O)CS/C2=N\N=C\c2ccc(Br)cc2)c(=O)n(-c2ccccc2)n1C | i | -2% | 3% | 1.6µM* | 6% | 0%
Nc1cc(-c2ccccc2)c[nH]c1=O | . | . | . | . | 3% | .
Cc1c(P(=S)(c2ccccc2)c2ccccc2)c2ccccc2n1C/C=C/c1ccccc1 | . | . | . | . | 0% | .
Cc1cc(NC(=O)c2cc(-c3ccccc3C)nc3ccccc23)no1 | -11% | -5% | 10% | -4% | 8% | -5%
CCC(C)CC(C)CC(C)C(=O)/C=C(/O)C(C)CC(C)C/C=C/C(C)C(O)C(C)C(O)CC1CCC(C)(C)O1 (configuration not stated) | -5% | -8% | . | ? | 3% | -6%
CCOC(=O)C1CCN(C(=O)Nc2ccc3c(c2)nc(C)n3C)CC1 | 4% | 2% | 4% | 0% | 5% | -5%
C=C(C)C(=O)Nc1cccc(C2=NOC3(C2)C[C@@H](C(N)=O)N(C(=O)/C(C)=C/C)C3)c1 (some centres not stated) | 18µM* | -1% | . | -11% | . | -10%
CCN(CC)C(=O)COc1ccc2c(-c3ccc(OC)cc3)cc(=O)oc2c1 | . | 2% | . | -7% | 79µM* | -13%
CC[C@H](C)[C@H](NC(=O)CNC(=O)COc1cc2c(c3oc(=O)cc(C)c13)CCC(C)(C)O2)C(=O)O | . | 0% | . | 22µM* | . | 9%
COc1ccccc1CNc1ncncc1-c1ccccc1C | -13% | 5% | -6% | -5% | 32µM* | -5%
O=C1/C(=C\c2ccco2)SC(=S)N1c1ccccc1 | 8% | -1% | 1% | -16% | 0% | 22µM*
COc1ccccc1-c1csc(N2CCC(C(N)=O)CC2)n1 | . | . | . | . | . | 8%
CN1CCN(c2ncc3nc(-c4ccccc4)c(=O)n(-c4ccccc4)c3n2)CC1 | -5% | 5% | . | 22µM* | . | 2%
C=C(C)C(=O)Nc1cccc(C2=NOC3(C2)C[C@@H](C(N)=O)N(C(=O)/C=C/C=C/C)C3)c1 (some centres not stated) | ? | -12% | . | -14% | 35µM* | ?
CC(C)(C)c1cc(=O)n(-c2ccccc2)[nH]1 | i | 18µM* | ? | -3% | 3% | -9%
Nc1nc2[nH]cc(CCc3ccc(C(=O)NC(CCC(=O)O)C(=O)O)cc3)c2c(=O)[nH]1 (configuration not stated) | . | 2% | . | -2% | . | .
CCN(CC)c1ccc(C=C2C(=O)OC3(CCCCC3)OC2=O)cc1 | 32µM* | -4% | ? | -19% | 5% | -5%
COc1ccc(CN2c3cc(S(=O)(=O)N4CCOCC4)ccc3N3CCCC32)cc1 (configuration not stated) | -10% | 3% | 6% | -7% | 4% | ?
SMILES | RECQ1 inh | BLM helicase inh | Lamin A splicing | GCN5L2 inh | TDP1 inh | APEX1 inh
O=C(COc1ccccc1Cl)Nc1cc(NC(=O)COc2ccccc2Cl)cc(C(=O)O)c1 | . | -23% | . | ? | 35µM* | -25%
O=C(Cc1cccs1)N/N=C/C=C/c1ccco1 | 1% | 25µM* | 2% | ? | 0% | 16%
CCOC(=O)c1c(NC(=O)CSc2cn(CCNC(=O)c3ccccc3OC)c3ccccc23)sc2c1CCC2 | . | 0% | . | -12% | 5% | .
Cn1nc([N+](=O)[O-])nc1Oc1ccccc1F | -2% | -10% | 8%[46 µM] | -7% | 3% | 3%
CC(C)(C)OC(=O)Cc1nnc(C(C(=O)OCc2ccccc2)c2ccccc2)s1 (configuration not stated) | . | . | . | . | -5% | .
COc1ccc(C2C3C=CCC(c4cccc(/C=C/c5ccccc5)c4)C3C(=O)N2Cc2ccccc2)cc1Cl (configuration not stated) | -8% | -4% | . | . | 12% | -4%
CCOC(=O)C(CS)NCCN[C@@H](CS)C(=O)OCC (some centres not stated) | . | 4% | . | 20µM* | . | .
CC(=O)/C=C(\C)Nc1ccc(-c2cnc(-c3ccccc3)o2)cc1 | 21% | 1% | -10% | 28µM* | -2% | -4%
O=C(NCc1ccc(Cl)cc1)c1cccc(NC2=NC3CS(=O)(=O)CC3S2)c1 (configuration not stated) | . | 2% | . | 28µM* | . | -13%
CN1CCN(c2ncc3nc(-c4ccccc4)c(=O)n(Cc4ccc(F)cc4)c3n2)CC1 | 1% | 2% | . | -21% | . | 2%
O=C1c2ccccc2C(=O)N1c1ccccn1 | . | . | . | . | 1% | .
CC1(C)Cc2c(C#N)c(N3CCN(C(=O)c4ccccc4)CC3)nc(-c3ccco3)c2CS1 | -1% | 28µM* | -11% | ? | 2% | 3%
Cc1c(Cc2ccccc2)c(=O)oc2c(O)c(O)ccc12 | i | 13µM* | . | -10% | 10% | 0%
COCCn1c(=O)c(-c2ccc(F)cc2)nc2cnc(N3CCOCC3)nc21 | -1% | 0% | -6% | -16% | . | -2%
COc1cc(C)c(/C=C/C(C)=C/C=C/C(C)=C/C(=O)O)c(C)c1C | -23% | -6% | ? | 25µM* | 6% | 1%
O=C1C2CC=C(Cl)CC2C(=O)N1CCCCCCN1C(=O)C2CC=C(Cl)CC2C1=O (configuration not stated) | 28µM* | ? | -10% | -20% | . | 32µM*
